Compounds with a hit are over-represented: about 20% of the library has one in this group of screens.
Pf growth 96h – P. falciparum growth inhibition at 96 hours. P. falciparum luciferase reporter growth, 96 h. Potency, µM (series often up to 28.7 µM), for the others: at the top dose activity change, negative = inhibition, most hits filed as inhibitors. 320,000 tested, 6.9% active; also: potency is read from the fitted curve at half-maximal effect; % is scaled to controls: 0 for no effect and ±100 for the full control effect
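Two-generation exposure (96 h) targets delayed-death phenotype. Reporter parasites carrying integrated firefly luciferase, in red cells at 2% hematocrit and 0.05% parasitemia final, kept at 37 C, 5% CO2; luminescence loss indicates inhibition.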
CHX counter – counter-screen for Shiga toxin inhibitors: cycloheximide protein synthesis inhibition; cell reporter, cycloheximide protein synthesis inhibition counterscreen; max response, %; 300,000 tested, 12% active; in the data active = max response mostly above about 13%, no sharp cut-off; inactive = mostly below about 14%; also: read at 38.3 µM for the half of the compounds with a filed dose; 0% is about no effect
Shiga inhibitor – inhibitors of Shiga toxin in Vero cells; inhibition, % at 38.7 µM; Vero cells, Shiga toxin protein synthesis inhibition reporter; 290,000 tested, 9.2% active; AID 2315; in the data active = inhibition mostly above about 28%, no sharp cut-off; inactive = mostly below about 43%; also: 0% is about no effect
HCMV antiviral – human cytomegalovirus inhibition. HFF cells, HCMV-luciferase reporter, 72 h; stronger effect = lower value. activity change, negative = inhibition, % at 57.5 µM. 410,000 tested, 4.5% active. AID 1259415; in the data active = activity change below about -60%; inconclusive = no clear call, values can overlap the other calls; inactive = above about -39%; also: % is scaled to controls: 0 for no effect and ±100 for the full control effect
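Screen run at 2 compound doses on HFFs infected with reporter HCMV, MOI 1 PFU/cell. Luciferase activity from cell lysates at 72 h post infection gave inhibition relative to buffer-only and Salinomycin wells.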
Pf growth 48h – P. falciparum growth inhibition at 48 hours (one generation); P. falciparum luciferase growth in erythrocytes, 48 h; Potency, µM (top dose mostly 28.7 µM), without a hit: at the top dose activity change, negative = inhibition, actives largely listed as inhibitors; 310,000 tested, 5.9% active; AID 504832; also: potency is read from the fitted curve at half-maximal effect; % is scaled to controls: 0 for no effect and ±100 for the full control effect
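Luciferase-expressing P. falciparum in infected erythrocytes (2% hematocrit, 0.1% parasitemia final) in RPMI 1640/0.5% Albumax were exposed to compound for 48 hours at 37 C, 5% CO2; growth read as luminescence.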
* marks the source's active call; other numbers are inactive results. Unless noted, calls follow the shape of the dose curve; as a rule, active = well fitted inhibition curve with a large enough effect; inconclusive = small, poorly fitted or top-dose-only effect, or another doubt; inactive = no such curve, though single readings can be large or run the other way.

How did COc1cccc(-c2cc(C(=O)NCc3ccco3)no2)c1 do in these assays?
Pf growth 96h: inconclusive; CHX counter: 50.2*; Shiga inhibitor: 85.9*; HCMV antiviral: 71.3

How did Cc1cnc(NC(=O)c2cncc(Br)c2)s1 do in these assays?
Pf growth 96h: inactive; CHX counter: 29.8*; Shiga inhibitor: 53.2*; HCMV antiviral: 11.4; Pf growth 48h: inactive

How did O=C(CSc1ccc(-c2cccnc2)nn1)Nc1ccc(F)cc1 do in these assays?
Pf growth 96h: inconclusive; CHX counter: 4.7; Shiga inhibitor: 15.5; HCMV antiviral: 16.6; Pf growth 48h: -3.5%

How did Cc1ccccc1-n1ncc2c(SCC(=O)NCc3cccs3)ncnc21 do in these assays?
Pf growth 96h: 5.22µM*; CHX counter: 13.2; Shiga inhibitor: 19.0; HCMV antiviral: -36.0; Pf growth 48h: -27.4%

Results for C/C(=N\Nc1ccc(C(=O)O)cc1)c1ccc2c(c1)Nc1ccccc1S2 ?
Pf growth 96h: inconclusive; CHX counter: 68.5*; Shiga inhibitor: 48.0*; HCMV antiviral: 0.0; Pf growth 48h: inconclusive

How did CN(Cc1nc(-c2cccnc2)no1)S(=O)(=O)c1ccc(Br)cc1 do in these assays?
Pf growth 96h: 8.28µM*; CHX counter: -0.2; Shiga inhibitor: -2.1; HCMV antiviral: -7.1; Pf growth 48h: -7.8%

What do the screens show for `Cc1ccc(Oc2ccc(C=O)cn2)cc1`?
Pf growth 96h: 42.6%; CHX counter: 19.8; Shiga inhibitor: 25.7; HCMV antiviral: -17.6; Pf growth 48h: 494.4%

Results for COc1cccc(COc2nc3c(c(=O)n(C)c(=O)n3C)n2C)c1 ?
Pf growth 96h: 4.15µM*; CHX counter: -2.8; Shiga inhibitor: -7.0; HCMV antiviral: 15.8; Pf growth 48h: 23.3%

Results for c1ccc(N2CCN(Cc3cn4ccccc4n3)CC2)cc1 ?
Pf growth 96h: inconclusive; CHX counter: 0.9; Shiga inhibitor: -2.3; HCMV antiviral: 32.1; Pf growth 48h: 5.9%

How did COc1ccc(N2CCC[C@@H]2/C=C/C(=O)OCc2ccccc2)cc1 do in these assays?
HCMV antiviral: 6.9

What do the screens show for `CC1CN(C)CCC1OC(=O)c1ccccc1` (stereo unspecified)?
Pf growth 96h: 2.08µM*; CHX counter: 0.6; Shiga inhibitor: -8.2; HCMV antiviral: -15.9; Pf growth 48h: 9.7%

How did Cc1nc2oc3c(=O)[nH]cnc3c2c2c1COC(C)(C)C2 do in these assays?
Pf growth 96h: inconclusive; CHX counter: 1.4; Shiga inhibitor: -14.3; HCMV antiviral: inconclusive; Pf growth 48h: inconclusive

What do the screens show for `CN1CCN(c2ccccc2NC(=O)c2ccc(-c3ccc(Cl)c(Cl)c3)o2)CC1`?
Pf growth 96h: 6.6%; CHX counter: 11.8; Shiga inhibitor: -13.2; HCMV antiviral: 4.9; Pf growth 48h: 1.0%

How did CCN(CC(=O)Nc1c(F)cccc1F)C(=O)c1c(-c2ccccc2Cl)noc1C do in these assays?
HCMV antiviral: -23.2

Results for Cc1cc(C(=O)CN2C(=O)NC(c3ccccc3)(c3ccccc3)C2=O)c(C)n1Cc1ccco1 ?
Pf growth 96h: -22.0%; CHX counter: 7.0; Shiga inhibitor: 50.8; HCMV antiviral: 20.8; Pf growth 48h: 1.31µM*

Results for Nc1cccc(-n2nnnc2CN2CCOCC2)c1 ?
Pf growth 96h: 10.4µM*; CHX counter: -0.4; Shiga inhibitor: 12.2; HCMV antiviral: -30.5; Pf growth 48h: -0.1%

How did COc1cccc(C(=O)NCCS(=O)(=O)NCc2ccc(Cl)cc2)c1 do in these assays?
Pf growth 96h: 5.1%; HCMV antiviral: -32.9; Pf growth 48h: -23.6%

How did O=C(Cc1c(Cl)cccc1Cl)N1CCN(S(=O)(=O)c2cccs2)CC1 do in these assays?
Pf growth 96h: inconclusive; HCMV antiviral: -3.3; Pf growth 48h: inconclusive

What do the screens show for `CCCC1(CCC)NC(=O)N(CC(=O)Nc2ccc(Cl)c(S(=O)(=O)N3CCOCC3)c2)C1=O`?
HCMV antiviral: -10.7

How did Cc1cc(NC(=O)CSc2nnnn2C2CCCC2)no1 do in these assays?
Pf growth 96h: 7.38µM*; CHX counter: -1.2; Shiga inhibitor: -8.0; HCMV antiviral: -30.3; Pf growth 48h: 14.9%

Results for CCOC(=O)[C@]12Cc3c(cc(OC)c(OC)c3OC)[C@H]1N(C1CCCCC1)C(=O)c1cc(OC)ccc12 ?
HCMV antiviral: -99.3*

Bioassay records: PubChem, National Center for Advancing Translational Sciences (NCATS)
